High-throughput results from PubChem BioAssay.
An excerpt weighted towards active compounds, which were near 15% of everything screened.
HCMV inh: qHTS Assay for inhibitors of the human cytomegalovirus (HCMV); HFF cells, HCMV-luciferase reporter, 72 h; hits give low values; activity change, negative = inhibition, % at 57.5 µM; hit rate 4.5% among 410,000; AID 1259415, 2018; in the data active means activity change below about -60%; inconclusive means no clear call, values can overlap the other calls; inactive means above about -39%; further: on the % scale 0 is the no-effect control and ±100 the full control effect
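Inhibition of viral replication was scored as loss of reporter luminescence in HFFs infected with HCMV-luciferase (MOI 1 PFU/cell) for 72 h; compounds tested at 2 doses, normalized to buffer and Salinomycin controls.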
Pf growth 48h: Primary qHTS for delayed death inhibitors of the malarial parasite plastid, 48 hour incubation; P. falciparum luciferase growth in erythrocytes, 48 h; Potency, µM (titrated, usually from 28.7 µM), for inactives: at the top dose activity change, negative = inhibition, actives largely listed as inhibitors; hit rate 5.9% among 310,000; further: potency means the concentration at half of the fitted maximal effect; on the % scale 0 is the no-effect control and ±100 the full control effect
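Here the parasites carry a stable luciferase gene and grow inside erythrocytes in Albumax-based RPMI medium with compound for one erythrocytic cycle. Activity is scored as loss of luminescent signal.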
HCV inhibitor: qHTS Assay for Inhibitors of Hepatitis C Virus (HCV); hit rate 3.4% among 340,000; AID 651820, 2012; Potency, µM (titrated, usually from 41.8 µM), inactives show top-dose activity change, negative = inhibition, most hits filed as inhibitors; Huh7.5.1 HCVcc-Cre infection, luciferase reporter, 44 h; further: potency means the concentration at half of the fitted maximal effect; on the % scale 0 is the no-effect control and ±100 the full control effect
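Reporter virus HCVcc-Cre (~0.5 moi) infects cells exposed to compound; seeding density 1,000 cells/well with 4 h settling beforehand. Luminescence, 15 sec read, taken 44 h post-infection following a 15 min RT substrate incubation.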
Sm TGR inh: qHTS Assay for the Inhibitors of Schistosoma Mansoni Peroxiredoxins | purified TGR, DTNB reduction, TNB absorbance 405 nm | Potency, µM (series often up to 114 µM), inactives show at the highest dose activity change, negative = inhibition, usual class: inhibitors | hit rate 3% among 360,000 | AID 485364, 2010; further: potency means the concentration at half of the fitted maximal effect; on the % scale 0 is the no-effect control and ±100 the full control effect; nearly all actives have a fitted effect of over 60% in size
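TGR 20 nM + NADPH 100 uM (dispensed conc.), cpd preinc 15 min RT; start with NADPH (500 uM addition) then DTNB (15 mM addition). Kinetic TNB absorbance, 405 nm filter. Four-parameter Hill fit across titration.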
SARS PLpro yeast: qHTS of Yeast-based Assay for SARS-CoV PLP. S. cerevisiae expressing SARS-CoV PLpro, growth rescue. Potency, µM (titrated, usually from 32.9 µM), for inactives: at the highest dose activity, positive = growth rescue, actives largely listed as activators. hit rate 0.19% among 330,000. AID 485353, 2010; calls by dose curve; further: potency means the concentration at half of the fitted maximal effect; 0% is about no effect; nearly all actives have a fitted effect of over 55% in size
Pf growth 96h: Primary qHTS for delayed death inhibitors of the malarial parasite plastid, 96 hour incubation; P. falciparum luciferase reporter growth, 96 h; Potency, µM (doses to about 28.7 µM), for inactives: at the highest dose activity change, negative = inhibition, hits mostly inhibitors; hit rate 6.9% among 320,000; further: potency means the concentration at half of the fitted maximal effect; on the % scale 0 is the no-effect control and ±100 the full control effect
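Erythrocytes infected with luciferase-expressing P. falciparum were dispensed at 2% hematocrit and 0.05% parasitemia (final), then incubated with compounds 96 hours at 37 C in 5% CO2. Luminescence after detection reagent addition reported growth.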
An asterisk follows results filed as active; [ ] = another dose, or the depositor's remark. Unless noted, the call rests on the fitted dose curve; in most records, active means well fitted curve in the direction sought with a large enough effect; inconclusive means small, poorly fitted or top-dose-only effect, or another doubt; inactive means no such curve, though single readings can be large; an effect the other way counts as inactive or inconclusive.

C=CCNc1ncnc2c1ncn2[C@H]1CN(Cc2ccc(F)cc2)C[C@@H](CO)O1 was read as HCMV inh 59.8.
Screening CCCCn1c(N)c(N(CCOC)C(=O)c2cc(-c3ccc(OC)c(OC)c3)nc3ccccc23)c(=O)[nH]c1=O returned HCMV inh -24.7, Pf growth 48h inconclusive, HCV inhibitor 2.0%, Sm TGR inh -16.6%, SARS PLpro yeast 2.9% and Pf growth 96h -5.7%.
Screening Cc1cc(C)c2cc(C#N)c(NCCNC(=O)c3ccccn3)nc2c1 returned HCMV inh 14.1.
For CCOc1ccc(C2=Nc3ccc(Br)cc3C(c3ccc(N4CCOCC4)cc3)=NN2)cc1 the results were HCMV inh -0.5, Pf growth 48h 10.4µM*, HCV inhibitor 2.3%, Sm TGR inh -9.4%, SARS PLpro yeast -5.4% and Pf growth 96h inconclusive.
`O=C(Nc1ccccc1)c1cccn(Cc2ccccc2)c1=O` gave HCMV inh -31.2, Pf growth 48h 0.0%, HCV inhibitor 10µM*, Sm TGR inh 6.2%, SARS PLpro yeast -9.4% and Pf growth 96h 357.2%.
Cc1nn(C)c(C(=O)Sc2ccccc2)c1[N+](=O)[O-] was read as HCMV inh 34.3, Pf growth 48h -2.0%, HCV inhibitor 22.0%, Sm TGR inh 2.51µM*, SARS PLpro yeast -6.0% and Pf growth 96h 0.3%.
Screening CCOC(=O)c1ccc(N2C(=O)C3CCCN3C2=S)cc1 (stereo unspecified) returned HCMV inh -0.4, Pf growth 48h inconclusive, HCV inhibitor -6.5%, Sm TGR inh 8.9%, SARS PLpro yeast 1.5% and Pf growth 96h inconclusive.
CC(=O)O[C@H]1C[C@@]2(C)[C@@H](C[C@@H](O)[C@H]3[C@@]4(C)CC[C@@H](O)[C@@H](C)[C@@H]4CC[C@@]32C)/C1=C(\CCC=C(C)C)C(=O)O was read as HCMV inh 87.4, Pf growth 48h 11.7µM*, HCV inhibitor inconclusive, Sm TGR inh inconclusive and Pf growth 96h inconclusive.
Screening COc1cc2c(cc1OC)C(COc1ccc(F)cc1)NCC2 (stereo unspecified) returned HCMV inh inconclusive, Pf growth 48h -6.9%, HCV inhibitor 14.3%, Sm TGR inh -28.1%, SARS PLpro yeast -7.9% and Pf growth 96h 9.5%.
`O=C(Nc1ccc(N2CCN(C(=O)c3ccccc3)CC2)cc1)c1ccc2c(c1)OCCO2` gave HCMV inh -69.1*, Pf growth 48h inconclusive, HCV inhibitor inconclusive, Sm TGR inh -6.4%, SARS PLpro yeast 15.3% and Pf growth 96h inconclusive.
For NC(=O)c1cc[n+](CC(=O)NC(=O)Nc2ccccc2)cc1 the results were HCMV inh -2.2, Pf growth 48h 25.8%, HCV inhibitor 11.0%, Sm TGR inh -1.6%, SARS PLpro yeast -1.5% and Pf growth 96h 15.4%.
`COc1cc(OC)cc(-c2nnc(NC(=O)c3ccc4c(c3)OCCO4)o2)c1` gave HCMV inh -61.0*, Pf growth 48h 12.1%, HCV inhibitor 2.1%, Sm TGR inh 11.9%, SARS PLpro yeast -3.4% and Pf growth 96h inconclusive.
`COc1ccc(C2CC(C(F)(F)F)n3nc(C(=O)N(C)Cc4cn(C)nc4C)c(Cl)c3N2)cc1` (stereo unspecified) gave HCMV inh -25.9, Pf growth 48h 14.7µM*, HCV inhibitor -5.4%, Sm TGR inh -19.4%, SARS PLpro yeast -0.3% and Pf growth 96h 0.0%.
Cc1cccc(NC(c2cccc(Cl)c2)c2ccc3cccnc3c2O)n1 (stereo unspecified) was read as HCMV inh -97.8* and Sm TGR inh 4.47µM*.
CSc1nc(C)cc(C)c1C(N)=O was read as HCMV inh -7.9, Pf growth 48h -7.1%, HCV inhibitor 0.7%, Sm TGR inh -13.0%, SARS PLpro yeast 0.7% and Pf growth 96h 9.6%.
Screening CCN(c1ccccc1)S(=O)(=O)c1nnc(NC(=O)c2ccccc2)s1 returned HCMV inh -22.3 and Sm TGR inh -5.1%.
CC1CN(S(=O)(=O)c2ccc(C(=O)Nc3nnc(-c4ccc5c(c4)CCCC5)o3)cc2)CC(C)O1 (stereo unspecified) was read as HCMV inh -13.2, HCV inhibitor -14.2%, Sm TGR inh -2.3%, SARS PLpro yeast -0.5% and Pf growth 96h -8.1%.
CC(C)N1C/C(=C/c2cccnc2)C(=O)/C(=C/c2cccnc2)C1 was read as HCMV inh -36.5, Pf growth 48h 13.1µM*, HCV inhibitor inconclusive, Sm TGR inh inconclusive, SARS PLpro yeast -4.5% and Pf growth 96h 303.8%.
For COc1cc2nc(N3CCN(C(=O)C4COc5ccccc5O4)CC3)nc(N)c2cc1OC (stereo unspecified) the results were HCMV inh 6.5, Pf growth 48h 4.65µM*, HCV inhibitor inconclusive, Sm TGR inh 3.9%, SARS PLpro yeast -3.6% and Pf growth 96h 3.7µM*.
For CC(NC(=O)c1ccco1)C(=O)N1CCN(c2ccccc2)CC1 (stereo unspecified) the results were Pf growth 48h -6.7%, HCV inhibitor -2.2%, Sm TGR inh -21.7%, SARS PLpro yeast 1.0% and Pf growth 96h 18.4%.
For Cc1c(CNC(=O)c2nn3c(c2Cl)NC(c2ccccc2)CC3C(F)(F)F)cnn1C (stereo unspecified) the results were HCMV inh inconclusive, Pf growth 48h inconclusive, HCV inhibitor -15.1%, Sm TGR inh -14.9%, SARS PLpro yeast 0.9% and Pf growth 96h 59.4%.
`CC1(C)OC(=O)C2=C(CC(CCc3ccccc3)OC2c2ccc(F)cc2)O1` (stereo unspecified) gave HCMV inh 10.6.
`O=C(NC(=S)Nc1ccccc1Br)C1CC1` gave HCMV inh 37.6 and HCV inhibitor -18.8%.
CC1=N/C(=C/c2cccnc2)C(=O)O1 was read as HCMV inh inconclusive, Pf growth 48h 11.9%, HCV inhibitor -2.6%, Sm TGR inh 22.4µM*, SARS PLpro yeast -5.7% and Pf growth 96h 2.6%.
For COc1ccc(C(c2c(O)nc(SC)n(C)c2=O)c2c(O)nc(SC)n(C)c2=O)cc1O the results were HCMV inh -31.8, Pf growth 48h -14.2%, HCV inhibitor 36.2%, Sm TGR inh 12.6µM*, SARS PLpro yeast 10.0% and Pf growth 96h 23.4%.
`C=CCNC1=C(Cl)C(=O)c2ccccc2C1=O` gave HCMV inh 68.4, Pf growth 48h 2.94µM*, HCV inhibitor inconclusive, Sm TGR inh 44.7µM*, SARS PLpro yeast -12.9% and Pf growth 96h 15.8%.
O=c1c2cc(Br)ccc2nc(-c2ccccc2)n1O was read as HCMV inh -32.3, HCV inhibitor 14.3%, Sm TGR inh 0.7%, SARS PLpro yeast -8.2% and Pf growth 96h -4.7%.
